Laboratory results taken from PubChem BioAssay (Tox21).
Records with an inconclusive call do not appear. Entries that show only a call come without a potency. Active and inactive are the calls of the source. Calls come from the whole dose curve; as a rule, active = well fitted inhibition curve with a large enough effect in the repeat runs; inconclusive = weak or mixed curves; inactive = no such curve, though single readings can be large or run the other way.

Biological target: Aromatase (Homo sapiens) (UniProt P11511)
Assay: qHTS assay to identify aromatase inhibitors (AID 743083); note: nearly all actives have a fitted effect of over 55% in size
Conditions: MCF-7 aro ERE, testosterone-driven ERE luciferase, 24 h; series mostly up to 70.3 µM

Sequence of Aromatase (Homo sapiens) (P11511 whole entry, looked up): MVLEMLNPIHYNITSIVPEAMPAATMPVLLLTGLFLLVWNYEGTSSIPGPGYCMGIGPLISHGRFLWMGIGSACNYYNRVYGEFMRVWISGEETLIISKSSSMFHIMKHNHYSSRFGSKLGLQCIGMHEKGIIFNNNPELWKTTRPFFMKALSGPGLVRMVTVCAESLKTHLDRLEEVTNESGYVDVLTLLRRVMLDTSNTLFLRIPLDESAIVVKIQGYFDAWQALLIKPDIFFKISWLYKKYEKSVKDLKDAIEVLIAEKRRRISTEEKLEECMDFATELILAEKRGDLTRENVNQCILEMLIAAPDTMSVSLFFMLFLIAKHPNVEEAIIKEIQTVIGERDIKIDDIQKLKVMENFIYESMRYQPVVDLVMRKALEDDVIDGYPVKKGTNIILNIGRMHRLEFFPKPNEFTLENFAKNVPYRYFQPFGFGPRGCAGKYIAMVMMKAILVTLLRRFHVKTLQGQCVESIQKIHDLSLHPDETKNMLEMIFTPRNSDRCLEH

Row | SMILES | Potency
1 | NCCCN1CCN(CCCN)CC1 | inactive
2 | CCOC(=O)[C@H](CCc1ccccc1)N[C@@H](C)C(=O)N1Cc2cc(OC)c(OC)cc2C[C@H]1C(=O)O | inactive
3 | COc1ccc(S(=O)(=O)Nc2nnc(CC(C)C)s2)cc1 | inactive
4 | C[C@]12C(=O)OC(=O)[C@H]1[C@H]1C=C[C@@H]2C1 | inactive
5 | COC(C)CCO (centres undefined) | inactive
6 | Cn1cnc2c(F)c(Nc3ccc(Br)cc3Cl)c(C(=O)NOCCO)cc21 | inactive
7 | Cc1cc(S(=O)(=O)O)c(N)cc1Cl | inactive
8 | OC[C@H]1O[C@@H](O[C@H]2[C@H](O)[C@@H](O)[C@H](O)O[C@@H]2CO)[C@H](O)[C@@H](O)[C@H]1O | inactive
9 | C=CCc1cc(OC)c(O)c(C(=O)NCCO)c1 | inactive
10 | COc1ccccc1OCC(O)COC(N)=O (centres undefined) | inactive
11 | CC1=C2[C@H](/C=C(\C)C(=O)O)CC[C@@H](C)[C@H]2CC1 | inactive
12 | OCCN(CCO)c1ccccc1 | inactive
13 | CC(C)C(=O)OC/C=C/c1ccccc1 | inactive
14 | CCOC(=O)NCCC[Si](OCC)(OCC)OCC | inactive
15 | O=C1C=CC(=O)O1 | inactive
16 | CN1CCN(C2=Nc3cc(F)ccc3Cc3ccccc32)CC1 | inactive
17 | Oc1ccccc1F | inactive

Row | SMILES | Potency
18 | Nc1cccc(S(=O)(=O)O)c1 | inactive
19 | COC(=O)C(C)O (centres undefined) | inactive
20 | CC(C)O | inactive
21 | CCCCC1CCC(=O)O1 (centres undefined) | inactive
22 | CC1(C)O[C@@H]2C[C@H]3[C@@H]4CCC5=CC(=O)CC[C@]5(C)[C@@]4(F)[C@@H](O)C[C@]3(C)[C@]2(C(=O)CCl)O1 | inactive
23 | C[C@@H]1CN(c2c(F)c(F)c3c(=O)c(C(=O)O)cn(C4CC4)c3c2F)C[C@H](C)N1 | inactive
24 | FC(F)(F)C(Cl)(Cl)Cl | inactive
25 | CN(C)Cc1ccccc1 | inactive
26 | CCCCc1ccc2nc(NC(=O)OC)[nH]c2c1 | inactive
27 | FC(F)(F)c1ccccc1 | inactive
28 | Cc1ncc(CO)c(CN)c1O | inactive
29 | CCc1cc(Cl)c(OC)c(C(=O)NC[C@@H]2CCCN2CC)c1O | inactive
30 | Cc1nnc(SCC2=C(C(=O)O)N3C(=O)[C@@H](NC(=O)Cn4cnnn4)[C@H]3SC2)s1 | inactive
31 | O=C1CCCCCCCCCCC(=O)OCCO1 | inactive
32 | CC(C)(CO)[C@@H](O)C(=O)NCCC(=O)O | inactive
33 | CCOC(=O)C1CC(=O)C(=C(O)C2CC2)C(=O)C1 (centres undefined) | inactive
34 | CCOc1ccccc1N | inactive
